PubChem BioAssay (NCATS)
Records with an inconclusive call do not appear. A number with no mark means an inactive call. The call rests on the fitted dose curve; in most records, active means well fitted activation curve with a large enough effect; inconclusive means small, poorly fitted or top-dose-only effect; inactive means no such curve, though single readings can be large or run the other way.

Each compound was assayed against Rap guanine nucleotide exchange factor 3 (Homo sapiens) (UniProt O95398) (assay: Confirmatory qHTS for agonist of cAMP-regulated guanine nucleotide exchange factor 3 (EPAC1) (AID 1645881;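 further: EPAC1 catalysed release of BODIPY-GDP from Rap1B seen as fluorescence loss; 100% = effect of cAMP agonist control; nearly all actives have a fitted effect of over 75% in size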)). Conditions: EPAC1 Rap1B BODIPY-GDP exchange fluorescence; series mostly up to 154 µM; activation: at the top concentration.
Chain of Rap guanine nucleotide exchange factor 3 (Homo sapiens) (O95398 whole entry, looked up): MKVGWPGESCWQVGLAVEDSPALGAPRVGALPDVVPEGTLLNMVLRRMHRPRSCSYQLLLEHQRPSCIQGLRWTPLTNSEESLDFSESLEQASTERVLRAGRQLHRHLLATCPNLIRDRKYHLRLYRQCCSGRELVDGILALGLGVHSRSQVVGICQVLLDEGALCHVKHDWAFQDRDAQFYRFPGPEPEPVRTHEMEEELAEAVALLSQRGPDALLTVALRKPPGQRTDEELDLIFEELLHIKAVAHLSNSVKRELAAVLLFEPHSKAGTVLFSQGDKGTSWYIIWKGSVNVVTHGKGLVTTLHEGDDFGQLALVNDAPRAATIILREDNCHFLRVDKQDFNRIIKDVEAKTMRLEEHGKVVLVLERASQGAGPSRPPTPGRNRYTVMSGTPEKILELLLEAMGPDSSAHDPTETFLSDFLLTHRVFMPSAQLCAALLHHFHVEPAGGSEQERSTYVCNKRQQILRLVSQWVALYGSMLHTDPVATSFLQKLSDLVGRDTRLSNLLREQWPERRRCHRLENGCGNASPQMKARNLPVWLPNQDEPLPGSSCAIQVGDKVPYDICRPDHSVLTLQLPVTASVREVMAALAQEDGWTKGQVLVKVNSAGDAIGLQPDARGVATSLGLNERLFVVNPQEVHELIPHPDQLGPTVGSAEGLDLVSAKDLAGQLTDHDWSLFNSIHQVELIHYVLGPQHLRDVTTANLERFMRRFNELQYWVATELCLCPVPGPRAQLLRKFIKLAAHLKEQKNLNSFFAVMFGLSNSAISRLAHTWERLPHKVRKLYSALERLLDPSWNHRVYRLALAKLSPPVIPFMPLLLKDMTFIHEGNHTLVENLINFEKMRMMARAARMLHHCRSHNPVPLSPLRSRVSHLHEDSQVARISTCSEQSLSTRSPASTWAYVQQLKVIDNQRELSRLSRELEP

| SMILES | activation [%] |
| --- | --- |
| C=CCn1c(=NC(=O)c2sc3ccccc3c2Cl)sc2cc(S(N)(=O)=O)ccc21 | -3 |
| CC(C)N1CCc2c(sc(NC(=O)c3ccc(S(=O)(=O)N4CCc5ccccc54)cc3)c2C(N)=O)C1 | 6.85 |
| O=C(NCCc1c[nH]c2ccccc12)C(=O)Nc1cc2c3c(c1)CC(=O)N3CCC2 | -7.1 |
| O=[N+]([O-])c1ccc(NS(=O)(=O)c2ccc(Cl)c(Cl)c2)cc1 | -0.709 |
| COc1ccc(OC)c(N2C(=O)[C@@H]3C(c4ccccc4Cl)=NO[C@@H]3C2=O)c1 | 2.72 |
| Clc1ccc(Cn2c(/C=C/c3ccco3)nc3ccccc32)cc1 | 6.78 |
| COc1ccc(OC)c(CCNC(=O)c2ccc(CS(=O)(=O)c3ccc(Br)cc3)o2)c1 | -13.9 |
| Cc1ccc(N(Cc2cccs2)C(=O)c2ccco2)cc1 | -9.38 |
| CCc1ccc(NS(=O)(=O)c2cc3c4c(c2)CCN4C(=O)CC3)cc1 | 4.81 |
| NS(=O)(=O)c1ccc(NC(=O)c2cccc(N3C(=O)c4ccccc4C3=O)c2)cc1 | 14.7 |
| O=C1C=C(NCc2ccccc2)c2ccccc2C1=O | 13.9 |
| CC(Oc1ccc(Cl)cc1)C(=O)Nc1sccc1C(N)=O (stereo not given) | 6.19 |
| O=S(=O)(NCCC1=CCCCC1)c1ccc(OC(F)(F)F)cc1 | -23.9 |
| COc1ccc(-c2nc3ccccc3n2CCC(C)C)cc1OC | 9.62 |
| O=C(O)c1ccccc1NS(=O)(=O)c1ccc(NN=Cc2ccccc2F)c([N+](=O)[O-])c1 | 9.76 |
| C[C@H]1CN([C@@H](C)CO)C(=O)c2cccc(NC(=O)C3CC3)c2O[C@H]1CN(C)S(=O)(=O)c1ccccc1 | -2.99 |
| C=CCc1ccccc1OCCSc1nc(-c2ccccc2F)nc2cc(=O)[nH]n12 | 3.26 |
| CCC(C)n1c(SCC(=O)Nc2ccc3[nH]c(=O)[nH]c3c2)nc2ccccc2c1=O (stereo not given) | 8.53 |
| C#Cc1ccc([C@@H]2C=C(C(=O)NCc3ccccc3)O[C@H](OCc3ccc(CO)cc3)C2)cc1 | 8.57 |
| Cc1ccc(-c2nnc(Nc3ccc(OCC(N)=O)cc3)c3ccccc23)cc1S(N)(=O)=O | 12 |

| SMILES | activation [%] |
| --- | --- |
| CCc1ccc(OCC2c3cc(OC)c(OC)cc3CCN2C(C)=O)cc1 (stereo not given) | 12.3 |
| CC(=O)c1sc2nc(CSc3nnnn3-c3ccccc3)[nH]c(=O)c2c1C | 2.44 |
| O=c1c2ccccc2c(C=Nc2ccc(O)cc2)c(O)n1Cc1ccccc1 | -43.5 |
| COc1ccccc1C1CC(=O)Oc2cc(C)c(Cl)cc21 (stereo not given) | 7.52 |
| NS(=O)(=O)c1ccc(N/N=C/c2ccccc2C(=O)O)c([N+](=O)[O-])c1 | -3.21 |
| Cc1ccc(/C=C/C(=O)Nc2nnc(SCc3ccc(C#N)cc3)s2)o1 | -6.66 |
| CCOC(=O)C1=C(N)Oc2cc(O)ccc2C1c1ccccc1 (stereo not given) | 6.56 |
| CC(=O)c1c(C)[nH]c(C(=O)OCC(=O)c2ccc3c(c2)NC(=O)CO3)c1C | -2.17 |
| Cc1ccc(C)c(Nc2cc(C)nc(-c3ccccc3O)n2)c1 | 13.8 |
| CC(=O)Nc1ccc(S(=O)(=O)Nc2nc3ccccc3nc2-n2ccc(=NC(=O)c3ccccc3)cc2)cc1 | 13.6 |
| O=C(N/N=C/c1ccccc1O)c1cccc(C(F)(F)F)c1 | -0.0438 |
| COC(=O)c1c(SC)nc2ccccc2c1OCc1ccc(C)cc1 | 17.8 |
| Cc1ccc(C)c(-c2ccc(=O)n(Cc3ccc(F)cc3Cl)n2)c1 | 9.29 |
| CCC(Oc1ccccc1)C(=O)Nc1ccccc1N1CCCC1 (stereo not given) | 13.2 |
| COc1ccc(OC)c(C(=O)/C=C/c2ccccc2C(F)(F)F)c1 | 9.45 |
| O=C(NCC(c1ccco1)N1CCCCC1)c1cccc(NS(=O)(=O)c2ccc(Br)cc2)c1 (stereo not given) | 6.79 |
| O=C(O)CCc1ccc(-c2ccc(Br)cc2)n1-c1ccc(O)cc1 | 9.17 |
| Cc1ccc(CN(C(=O)COc2cc(C)c(Cl)c(C)c2)c2ccccn2)o1 | -10.2 |
| CCc1noc(C)c1C(=O)N1CCCSC1=Nc1ccccc1Cl | -10.2 |
| COc1ccc(Nc2nnc(-c3ccc(O)cc3)c3ccccc23)cc1 | 6.6 |

These compounds were tested against Rap guanine nucleotide exchange factor 4 (Homo sapiens) (UniProt Q8WZA2) (assay: Confirmatory qHTS for agonist of cAMP-regulated guanine nucleotide exchange factor 4 (EPAC2) (AID 1645884;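 further: nucleotide exchange releases bodipy-GDP from Rap1 and this lowers its fluorescence; on the % scale 0 is the no-effect control and ±100 the full control effect; nearly all actives have a fitted effect of over 65% in size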)). Conditions: EPAC2 GEF activity, Rap1B-BODIPY-GDP fluorescence; series mostly up to 154 µM; activation: at the top concentration.
Chain of Rap guanine nucleotide exchange factor 4 (Homo sapiens) (Q8WZA2 whole entry, looked up): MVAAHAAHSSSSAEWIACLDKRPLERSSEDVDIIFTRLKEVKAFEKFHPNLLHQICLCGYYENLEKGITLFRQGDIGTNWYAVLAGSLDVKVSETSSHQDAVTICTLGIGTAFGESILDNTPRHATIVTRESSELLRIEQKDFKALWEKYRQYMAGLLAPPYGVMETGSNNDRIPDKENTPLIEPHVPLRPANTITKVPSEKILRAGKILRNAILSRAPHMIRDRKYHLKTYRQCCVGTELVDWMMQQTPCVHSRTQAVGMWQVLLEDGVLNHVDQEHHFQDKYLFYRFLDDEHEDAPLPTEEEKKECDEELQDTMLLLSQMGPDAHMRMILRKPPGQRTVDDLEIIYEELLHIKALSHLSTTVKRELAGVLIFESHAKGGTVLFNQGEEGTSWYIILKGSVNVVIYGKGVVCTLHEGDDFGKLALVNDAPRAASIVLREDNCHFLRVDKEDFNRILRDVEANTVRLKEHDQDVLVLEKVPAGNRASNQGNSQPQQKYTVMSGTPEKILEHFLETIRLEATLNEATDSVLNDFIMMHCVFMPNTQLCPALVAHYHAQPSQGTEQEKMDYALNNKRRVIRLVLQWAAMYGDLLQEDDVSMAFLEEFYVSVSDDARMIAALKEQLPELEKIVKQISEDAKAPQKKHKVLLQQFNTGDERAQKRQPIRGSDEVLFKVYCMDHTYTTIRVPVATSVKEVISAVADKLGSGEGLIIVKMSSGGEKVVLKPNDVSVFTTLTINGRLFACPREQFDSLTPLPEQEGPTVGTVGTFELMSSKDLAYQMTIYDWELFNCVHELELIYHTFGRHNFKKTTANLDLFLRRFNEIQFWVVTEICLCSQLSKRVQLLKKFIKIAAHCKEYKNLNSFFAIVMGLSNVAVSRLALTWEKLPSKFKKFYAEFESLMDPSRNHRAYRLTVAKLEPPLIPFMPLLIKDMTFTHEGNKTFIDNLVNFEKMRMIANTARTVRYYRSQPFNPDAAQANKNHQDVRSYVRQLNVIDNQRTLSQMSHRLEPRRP

| SMILES | activation |
| --- | --- |
| C=CCn1c(=NC(=O)c2sc3ccccc3c2Cl)sc2cc(S(N)(=O)=O)ccc21 | -6.52% |
| CC(C)N1CCc2c(sc(NC(=O)c3ccc(S(=O)(=O)N4CCc5ccccc54)cc3)c2C(N)=O)C1 | 14.5% |
| O=C(NCCc1c[nH]c2ccccc12)C(=O)Nc1cc2c3c(c1)CC(=O)N3CCC2 | -13.3% |
| O=[N+]([O-])c1ccc(NS(=O)(=O)c2ccc(Cl)c(Cl)c2)cc1 | -8.23% |
| COc1ccc(OC)c(N2C(=O)[C@@H]3C(c4ccccc4Cl)=NO[C@@H]3C2=O)c1 | -14.3% |
| Clc1ccc(Cn2c(/C=C/c3ccco3)nc3ccccc32)cc1 | -0.998% |
| COc1ccc(OC)c(CCNC(=O)c2ccc(CS(=O)(=O)c3ccc(Br)cc3)o2)c1 | -29% |
| Cc1ccc(N(Cc2cccs2)C(=O)c2ccco2)cc1 | 15.2% [at 83.8 µM, percent relative to cAMP agonist control] |
| CCc1ccc(NS(=O)(=O)c2cc3c4c(c2)CCN4C(=O)CC3)cc1 | -0.0581% |
| NS(=O)(=O)c1ccc(NC(=O)c2cccc(N3C(=O)c4ccccc4C3=O)c2)cc1 | 3.4% [at 17.1 µM, percent relative to cAMP agonist control] |
| O=C1C=C(NCc2ccccc2)c2ccccc2C1=O | 19.7% |
| CC(Oc1ccc(Cl)cc1)C(=O)Nc1sccc1C(N)=O (stereo not given) | 0.0366% [at 17.1 µM, percent relative to cAMP agonist control] |
| O=S(=O)(NCCC1=CCCCC1)c1ccc(OC(F)(F)F)cc1 | -1.46% [at 17.1 µM, percent relative to cAMP agonist control] |
| COc1ccc(-c2nc3ccccc3n2CCC(C)C)cc1OC | -0.716% |
| O=C(O)c1ccccc1NS(=O)(=O)c1ccc(NN=Cc2ccccc2F)c([N+](=O)[O-])c1 | 4.76% [at 17.1 µM, percent relative to cAMP agonist control] |
| C[C@H]1CN([C@@H](C)CO)C(=O)c2cccc(NC(=O)C3CC3)c2O[C@H]1CN(C)S(=O)(=O)c1ccccc1 | -3.97% |
| C=CCc1ccccc1OCCSc1nc(-c2ccccc2F)nc2cc(=O)[nH]n12 | 17.9% [at 83.8 µM, percent relative to cAMP agonist control] |
| CCC(C)n1c(SCC(=O)Nc2ccc3[nH]c(=O)[nH]c3c2)nc2ccccc2c1=O (stereo not given) | 1.51% [at 17.1 µM, percent relative to cAMP agonist control] |
| C#Cc1ccc([C@@H]2C=C(C(=O)NCc3ccccc3)O[C@H](OCc3ccc(CO)cc3)C2)cc1 | 11.4% |
| Cc1ccc(-c2nnc(Nc3ccc(OCC(N)=O)cc3)c3ccccc23)cc1S(N)(=O)=O | 6.4% |

| SMILES | activation |
| --- | --- |
| CCc1ccc(OCC2c3cc(OC)c(OC)cc3CCN2C(C)=O)cc1 (stereo not given) | 1.59% |
| CC(=O)c1sc2nc(CSc3nnnn3-c3ccccc3)[nH]c(=O)c2c1C | 0.183% [at 17.1 µM, percent relative to cAMP agonist control] |
| O=c1c2ccccc2c(C=Nc2ccc(O)cc2)c(O)n1Cc1ccccc1 | 1.98% [at 17.1 µM, percent relative to cAMP agonist control] |
| COc1ccccc1C1CC(=O)Oc2cc(C)c(Cl)cc21 (stereo not given) | 0.297% |
| NS(=O)(=O)c1ccc(N/N=C/c2ccccc2C(=O)O)c([N+](=O)[O-])c1 | -5.55% |
| Cc1ccc(/C=C/C(=O)Nc2nnc(SCc3ccc(C#N)cc3)s2)o1 | -6.18% |
| CCOC(=O)C1=C(N)Oc2cc(O)ccc2C1c1ccccc1 (stereo not given) | -4.25% [at 17.1 µM, percent relative to cAMP agonist control] |
| CC(=O)c1c(C)[nH]c(C(=O)OCC(=O)c2ccc3c(c2)NC(=O)CO3)c1C | -15.5% |
| Cc1ccc(C)c(Nc2cc(C)nc(-c3ccccc3O)n2)c1 | 10% [at 17.1 µM, percent relative to cAMP agonist control] |
| CC(=O)Nc1ccc(S(=O)(=O)Nc2nc3ccccc3nc2-n2ccc(=NC(=O)c3ccccc3)cc2)cc1 | -0.645% [at 17.1 µM, percent relative to cAMP agonist control] |
| O=C(N/N=C/c1ccccc1O)c1cccc(C(F)(F)F)c1 | 5.14% [at 17.1 µM, percent relative to cAMP agonist control] |
| COC(=O)c1c(SC)nc2ccccc2c1OCc1ccc(C)cc1 | -28.1% [at 83.8 µM, percent relative to cAMP agonist control] |
| Cc1ccc(C)c(-c2ccc(=O)n(Cc3ccc(F)cc3Cl)n2)c1 | -14.2% [at 83.8 µM, percent relative to cAMP agonist control] |
| CCC(Oc1ccccc1)C(=O)Nc1ccccc1N1CCCC1 (stereo not given) | 1.81% |
| COc1ccc(OC)c(C(=O)/C=C/c2ccccc2C(F)(F)F)c1 | 0.128% |
| O=C(NCC(c1ccco1)N1CCCCC1)c1cccc(NS(=O)(=O)c2ccc(Br)cc2)c1 (stereo not given) | -6.31% [at 17.1 µM, percent relative to cAMP agonist control] |
| O=C(O)CCc1ccc(-c2ccc(Br)cc2)n1-c1ccc(O)cc1 | 11.4% |
| Cc1ccc(CN(C(=O)COc2cc(C)c(Cl)c(C)c2)c2ccccn2)o1 | -31% [at 83.8 µM, percent relative to cAMP agonist control] |
| CCc1noc(C)c1C(=O)N1CCCSC1=Nc1ccccc1Cl | 0.52% [at 17.1 µM, percent relative to cAMP agonist control] |
| COc1ccc(Nc2nnc(-c3ccc(O)cc3)c3ccccc23)cc1 | 5.03% [at 17.1 µM, percent relative to cAMP agonist control] |
